Tests used:
Test in all cases: DAPPL (digital affinity profiling via proximity ligation, sequencing); 10 mM Tris-HCl pH 7.5, 50 mM NaCl, 1 mM DTT, 4% glycerol, room temperature, 30 min; GST-TFs on glutathione beads, 16-mer random dsDNA library, 0.1% formaldehyde crosslink after washing; high values mean tight binding
FLI1 = biological target: T1, FLI1 (Homo sapiens, UniProt Q01543 1-452); conditions: protein: recombinant; tags: N-terminal GST; dsDNA, one strand shown
T1 sequence: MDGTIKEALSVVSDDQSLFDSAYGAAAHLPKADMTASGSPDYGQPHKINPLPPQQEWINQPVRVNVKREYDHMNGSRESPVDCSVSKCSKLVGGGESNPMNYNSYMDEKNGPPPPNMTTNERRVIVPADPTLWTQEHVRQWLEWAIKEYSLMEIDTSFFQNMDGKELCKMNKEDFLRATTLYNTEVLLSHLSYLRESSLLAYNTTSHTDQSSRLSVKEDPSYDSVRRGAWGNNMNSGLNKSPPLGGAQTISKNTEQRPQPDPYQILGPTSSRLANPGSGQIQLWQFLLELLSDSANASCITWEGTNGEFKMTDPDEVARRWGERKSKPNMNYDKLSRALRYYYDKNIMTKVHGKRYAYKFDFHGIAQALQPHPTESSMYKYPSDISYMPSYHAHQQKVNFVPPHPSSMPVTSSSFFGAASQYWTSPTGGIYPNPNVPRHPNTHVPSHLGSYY
Procedure, shortened: (§1)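 Yeast served to express human transcription factors as GST fusions, which were then captured on glutathione beads and labelled with DNA barcodes. Pooled with a tag-only sample, they were incubated with 200 nmole of a 16-mer random double-stranded DNA library for 30 min at room temperature in Tris/NaCl/DTT/glycerol buffer, washed, crosslinked with 0.1% formaldehyde, ligated by proximity, amplified by PCR and sequenced. Dividing each hexamer's read frequency for a factor by its frequency for the tag-only sample gives the binding signal.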

GABPA = biological target: T2, GABPA (Homo sapiens, UniProt Q06546 1-454); conditions: protein: recombinant; tags: N-terminal GST; dsDNA, one strand shown
T2 sequence: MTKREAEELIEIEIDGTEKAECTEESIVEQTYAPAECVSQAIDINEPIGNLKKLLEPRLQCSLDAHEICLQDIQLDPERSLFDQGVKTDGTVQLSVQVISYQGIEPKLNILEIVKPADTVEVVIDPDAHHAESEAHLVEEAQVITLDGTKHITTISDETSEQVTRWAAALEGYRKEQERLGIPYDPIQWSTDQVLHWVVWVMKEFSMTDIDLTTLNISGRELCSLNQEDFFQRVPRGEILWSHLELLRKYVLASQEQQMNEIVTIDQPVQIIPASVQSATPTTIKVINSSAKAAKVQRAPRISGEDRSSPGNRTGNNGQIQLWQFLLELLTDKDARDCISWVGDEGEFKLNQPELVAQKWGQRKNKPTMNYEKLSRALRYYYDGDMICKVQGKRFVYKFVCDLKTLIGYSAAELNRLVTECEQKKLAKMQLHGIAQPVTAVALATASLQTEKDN
Procedure, shortened: as §1

ELF1 = ELF1 (Homo sapiens, UniProt P32519 1-619); conditions: protein: recombinant; tags: N-terminal GST; dsDNA, one strand shown
ELF1, sequence (P32519 whole entry): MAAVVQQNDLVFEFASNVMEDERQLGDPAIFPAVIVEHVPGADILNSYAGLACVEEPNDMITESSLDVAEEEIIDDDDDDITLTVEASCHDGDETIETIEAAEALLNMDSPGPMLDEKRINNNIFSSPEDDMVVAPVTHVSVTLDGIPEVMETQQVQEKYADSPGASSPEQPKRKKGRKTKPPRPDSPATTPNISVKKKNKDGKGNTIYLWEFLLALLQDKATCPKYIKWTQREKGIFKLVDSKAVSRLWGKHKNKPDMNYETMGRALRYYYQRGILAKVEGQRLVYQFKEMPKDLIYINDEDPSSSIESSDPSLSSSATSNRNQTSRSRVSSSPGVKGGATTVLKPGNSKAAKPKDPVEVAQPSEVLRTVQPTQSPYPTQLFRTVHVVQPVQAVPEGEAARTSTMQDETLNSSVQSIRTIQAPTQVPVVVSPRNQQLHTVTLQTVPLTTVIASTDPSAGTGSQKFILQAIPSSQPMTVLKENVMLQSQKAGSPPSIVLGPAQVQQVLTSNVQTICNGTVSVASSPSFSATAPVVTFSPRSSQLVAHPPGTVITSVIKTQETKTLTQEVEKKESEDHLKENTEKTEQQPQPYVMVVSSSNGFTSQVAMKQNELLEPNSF
Procedure, shortened: as §1

EHF = biological target: T3, EHF (Homo sapiens, UniProt Q9NZC4 1-300); conditions: protein: recombinant; tags: N-terminal GST; dsDNA, one strand shown
T3 sequence: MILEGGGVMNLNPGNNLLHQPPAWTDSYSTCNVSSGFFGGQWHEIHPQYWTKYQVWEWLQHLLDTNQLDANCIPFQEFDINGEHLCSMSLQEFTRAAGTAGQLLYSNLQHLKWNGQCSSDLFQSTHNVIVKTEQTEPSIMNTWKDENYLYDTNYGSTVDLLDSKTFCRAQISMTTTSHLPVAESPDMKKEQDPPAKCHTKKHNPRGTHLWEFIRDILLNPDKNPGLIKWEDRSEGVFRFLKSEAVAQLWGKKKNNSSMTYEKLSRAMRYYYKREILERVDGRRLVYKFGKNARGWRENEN
Procedure, shortened: as §1

SPI1 = SPI1 (Homo sapiens, UniProt P17947 1-270); conditions: protein: recombinant; tags: N-terminal GST; dsDNA, one strand shown
Procedure, shortened: as §1

SPIB = SPIB (Homo sapiens, UniProt Q01892 1-262); conditions: protein: recombinant; tags: N-terminal GST; dsDNA, one strand shown
SPIB, sequence (Q01892 whole entry): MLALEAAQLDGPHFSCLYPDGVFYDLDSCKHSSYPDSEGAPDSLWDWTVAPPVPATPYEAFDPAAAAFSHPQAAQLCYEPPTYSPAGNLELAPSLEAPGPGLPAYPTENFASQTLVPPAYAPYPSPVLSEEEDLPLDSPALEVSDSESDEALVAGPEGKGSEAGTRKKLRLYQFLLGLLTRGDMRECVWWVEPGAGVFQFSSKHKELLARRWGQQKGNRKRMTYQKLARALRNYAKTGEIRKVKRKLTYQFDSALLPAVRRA
Procedure, shortened: as §1

ELK3 = biological target: T4, ELK3 (Homo sapiens, UniProt P41970 1-407); conditions: protein: recombinant; tags: N-terminal GST; dsDNA, one strand shown
T4 sequence: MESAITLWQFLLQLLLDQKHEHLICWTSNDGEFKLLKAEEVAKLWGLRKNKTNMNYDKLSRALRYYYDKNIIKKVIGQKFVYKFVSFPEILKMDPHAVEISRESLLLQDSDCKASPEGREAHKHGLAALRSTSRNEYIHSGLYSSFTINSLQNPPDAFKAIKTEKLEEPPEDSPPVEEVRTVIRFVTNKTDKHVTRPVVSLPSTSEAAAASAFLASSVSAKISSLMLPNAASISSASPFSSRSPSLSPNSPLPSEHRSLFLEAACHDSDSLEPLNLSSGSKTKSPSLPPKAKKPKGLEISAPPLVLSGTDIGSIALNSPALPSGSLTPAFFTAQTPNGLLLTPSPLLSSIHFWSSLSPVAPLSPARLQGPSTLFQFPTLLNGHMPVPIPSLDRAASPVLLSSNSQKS
Procedure, shortened: as §1

ETV5 = ETV5 (Homo sapiens, UniProt P41161 1-510); conditions: protein: recombinant; tags: N-terminal GST; dsDNA, one strand shown
ETV5, sequence (P41161 whole entry): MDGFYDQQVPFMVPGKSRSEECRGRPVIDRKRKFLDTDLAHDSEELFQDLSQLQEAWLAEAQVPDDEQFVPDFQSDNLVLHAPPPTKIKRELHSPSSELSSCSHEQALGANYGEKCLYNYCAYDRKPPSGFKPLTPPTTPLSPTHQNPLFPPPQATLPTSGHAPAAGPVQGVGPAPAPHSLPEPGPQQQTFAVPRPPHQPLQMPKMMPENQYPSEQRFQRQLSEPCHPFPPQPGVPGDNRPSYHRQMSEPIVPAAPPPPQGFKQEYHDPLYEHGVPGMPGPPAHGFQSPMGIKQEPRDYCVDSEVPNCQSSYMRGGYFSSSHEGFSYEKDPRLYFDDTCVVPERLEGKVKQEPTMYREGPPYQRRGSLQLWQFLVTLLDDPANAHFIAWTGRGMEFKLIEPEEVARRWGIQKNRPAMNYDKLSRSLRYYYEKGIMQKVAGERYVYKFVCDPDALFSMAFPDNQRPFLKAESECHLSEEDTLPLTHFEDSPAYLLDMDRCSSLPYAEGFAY
Procedure, shortened: as §1

HSF1 = HSF1 (Homo sapiens, UniProt Q00613 1-529); conditions: protein: recombinant; tags: N-terminal GST; chain copies: 3; dsDNA, one strand shown
HSF1, sequence (Q00613 whole entry): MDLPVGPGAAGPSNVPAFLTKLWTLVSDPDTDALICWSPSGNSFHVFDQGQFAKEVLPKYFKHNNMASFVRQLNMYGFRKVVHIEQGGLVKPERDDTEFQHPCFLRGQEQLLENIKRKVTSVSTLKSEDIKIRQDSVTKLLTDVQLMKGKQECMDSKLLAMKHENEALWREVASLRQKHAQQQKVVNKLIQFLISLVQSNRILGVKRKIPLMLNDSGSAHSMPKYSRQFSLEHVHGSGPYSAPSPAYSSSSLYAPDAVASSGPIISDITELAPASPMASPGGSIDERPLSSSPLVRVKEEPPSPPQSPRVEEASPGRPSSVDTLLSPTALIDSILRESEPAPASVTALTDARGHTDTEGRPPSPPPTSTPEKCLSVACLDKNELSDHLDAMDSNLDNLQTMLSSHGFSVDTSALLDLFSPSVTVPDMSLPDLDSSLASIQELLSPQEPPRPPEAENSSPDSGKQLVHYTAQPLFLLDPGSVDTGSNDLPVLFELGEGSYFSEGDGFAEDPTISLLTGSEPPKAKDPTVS
Procedure, shortened: as §1

SPIC = biological target: T5, SPIC (Homo sapiens, UniProt Q8N5J4 1-248); conditions: protein: recombinant; tags: N-terminal GST; dsDNA, one strand shown
T5 sequence: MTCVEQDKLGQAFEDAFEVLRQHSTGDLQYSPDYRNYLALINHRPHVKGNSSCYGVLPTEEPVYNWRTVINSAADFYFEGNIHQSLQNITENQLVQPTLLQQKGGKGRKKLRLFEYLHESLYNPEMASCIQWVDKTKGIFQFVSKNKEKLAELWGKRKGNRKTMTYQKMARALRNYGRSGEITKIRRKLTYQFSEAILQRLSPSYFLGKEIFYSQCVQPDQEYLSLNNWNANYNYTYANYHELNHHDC
Procedure, shortened: as §1

ELF4 = ELF4 (Homo sapiens, UniProt Q99607 1-663); conditions: protein: recombinant; tags: N-terminal GST; dsDNA, one strand shown
ELF4, sequence (Q99607 whole entry): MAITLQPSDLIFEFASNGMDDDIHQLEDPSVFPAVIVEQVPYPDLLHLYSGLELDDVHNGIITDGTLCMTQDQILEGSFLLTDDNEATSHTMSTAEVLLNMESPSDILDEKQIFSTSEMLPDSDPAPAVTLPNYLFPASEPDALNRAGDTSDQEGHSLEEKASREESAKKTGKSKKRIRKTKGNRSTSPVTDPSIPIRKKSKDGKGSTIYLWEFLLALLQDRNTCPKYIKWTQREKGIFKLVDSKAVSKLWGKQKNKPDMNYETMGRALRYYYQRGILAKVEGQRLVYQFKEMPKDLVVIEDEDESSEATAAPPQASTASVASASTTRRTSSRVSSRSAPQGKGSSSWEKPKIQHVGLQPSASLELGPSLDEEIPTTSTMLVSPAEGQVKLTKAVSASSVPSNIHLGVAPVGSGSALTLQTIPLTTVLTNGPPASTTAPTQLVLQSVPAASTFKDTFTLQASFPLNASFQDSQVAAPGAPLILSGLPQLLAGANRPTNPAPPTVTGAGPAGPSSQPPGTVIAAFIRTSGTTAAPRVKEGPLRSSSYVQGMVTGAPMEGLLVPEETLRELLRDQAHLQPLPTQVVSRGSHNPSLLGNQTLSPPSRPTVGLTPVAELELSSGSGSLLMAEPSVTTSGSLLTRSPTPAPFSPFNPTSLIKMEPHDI
Procedure, shortened: as §1

ELK4 = biological target: T6, ELK4 (Homo sapiens, UniProt P28324-2 1-405); conditions: protein: recombinant; tags: N-terminal GST; dsDNA, one strand shown
T6 sequence: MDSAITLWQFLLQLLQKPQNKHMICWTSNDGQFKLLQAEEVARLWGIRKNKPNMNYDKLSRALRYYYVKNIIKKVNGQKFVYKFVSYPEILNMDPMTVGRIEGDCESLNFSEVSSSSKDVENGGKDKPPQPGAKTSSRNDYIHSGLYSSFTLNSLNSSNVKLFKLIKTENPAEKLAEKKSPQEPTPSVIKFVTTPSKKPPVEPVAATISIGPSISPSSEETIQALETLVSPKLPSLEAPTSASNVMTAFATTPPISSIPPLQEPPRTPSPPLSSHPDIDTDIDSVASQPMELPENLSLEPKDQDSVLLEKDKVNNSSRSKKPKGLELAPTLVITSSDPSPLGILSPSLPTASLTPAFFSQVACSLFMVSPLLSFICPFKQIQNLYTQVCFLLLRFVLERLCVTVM
Procedure, shortened: as §1

ETV2 = biological target: T7, ETV2 (Homo sapiens, UniProt O00321 1-342); conditions: protein: recombinant; tags: N-terminal GST; dsDNA, one strand shown
T7 sequence: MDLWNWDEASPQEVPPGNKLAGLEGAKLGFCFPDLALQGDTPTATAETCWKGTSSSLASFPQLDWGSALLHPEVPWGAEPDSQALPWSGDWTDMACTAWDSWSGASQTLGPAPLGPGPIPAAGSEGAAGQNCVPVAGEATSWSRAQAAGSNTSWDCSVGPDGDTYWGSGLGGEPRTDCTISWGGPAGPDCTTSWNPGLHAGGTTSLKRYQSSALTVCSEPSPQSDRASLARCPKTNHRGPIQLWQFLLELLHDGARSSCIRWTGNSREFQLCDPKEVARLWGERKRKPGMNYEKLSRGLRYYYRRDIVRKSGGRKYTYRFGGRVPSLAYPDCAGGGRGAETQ
Procedure, shortened: as §1

ELF3 = biological target: T8, ELF3 (Homo sapiens, UniProt P78545 1-371); conditions: protein: recombinant; tags: N-terminal GST; dsDNA, one strand shown
T8 sequence: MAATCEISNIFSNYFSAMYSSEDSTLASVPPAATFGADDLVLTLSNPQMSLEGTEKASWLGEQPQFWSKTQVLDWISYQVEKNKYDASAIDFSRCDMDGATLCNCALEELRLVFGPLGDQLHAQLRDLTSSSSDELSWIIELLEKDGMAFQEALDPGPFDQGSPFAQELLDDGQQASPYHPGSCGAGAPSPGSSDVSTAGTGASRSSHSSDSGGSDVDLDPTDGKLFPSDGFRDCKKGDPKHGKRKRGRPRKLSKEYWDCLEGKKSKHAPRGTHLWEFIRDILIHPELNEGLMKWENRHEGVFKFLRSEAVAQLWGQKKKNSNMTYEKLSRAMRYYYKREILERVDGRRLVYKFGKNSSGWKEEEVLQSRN
Procedure, shortened: as §1

CRX = CRX (Homo sapiens, UniProt O43186 1-299); conditions: protein: recombinant; tags: N-terminal GST; dsDNA, one strand shown
CRX, sequence (O43186 whole entry): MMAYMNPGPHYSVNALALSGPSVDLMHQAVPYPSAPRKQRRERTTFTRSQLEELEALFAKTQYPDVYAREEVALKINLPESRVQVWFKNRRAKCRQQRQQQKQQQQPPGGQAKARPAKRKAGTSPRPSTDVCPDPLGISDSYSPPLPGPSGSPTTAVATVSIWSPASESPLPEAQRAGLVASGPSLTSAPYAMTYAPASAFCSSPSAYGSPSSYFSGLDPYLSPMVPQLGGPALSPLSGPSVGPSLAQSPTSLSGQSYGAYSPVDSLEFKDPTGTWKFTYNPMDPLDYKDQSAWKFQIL
Procedure, shortened: as §1

ETV1 = ETV1 (Homo sapiens, UniProt P50549 1-477); conditions: protein: recombinant; tags: N-terminal GST; dsDNA, one strand shown
ETV1, sequence (P50549 whole entry): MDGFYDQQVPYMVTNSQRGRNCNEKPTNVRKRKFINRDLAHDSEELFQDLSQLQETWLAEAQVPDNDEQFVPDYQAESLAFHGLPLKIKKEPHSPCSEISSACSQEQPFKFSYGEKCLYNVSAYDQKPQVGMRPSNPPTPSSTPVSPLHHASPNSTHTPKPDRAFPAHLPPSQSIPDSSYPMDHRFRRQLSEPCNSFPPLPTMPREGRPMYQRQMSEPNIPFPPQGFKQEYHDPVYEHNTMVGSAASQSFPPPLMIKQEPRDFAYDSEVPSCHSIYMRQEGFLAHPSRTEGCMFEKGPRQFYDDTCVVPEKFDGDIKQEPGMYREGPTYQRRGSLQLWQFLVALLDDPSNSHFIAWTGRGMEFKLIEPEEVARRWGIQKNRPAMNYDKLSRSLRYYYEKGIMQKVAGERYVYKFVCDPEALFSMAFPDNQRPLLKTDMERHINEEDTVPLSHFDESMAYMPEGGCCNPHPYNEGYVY
Procedure, shortened: as §1

ERG = biological target: T9, ERG (Homo sapiens, UniProt P11308 1-479); conditions: protein: recombinant; tags: N-terminal GST; dsDNA, one strand shown
T9 sequence: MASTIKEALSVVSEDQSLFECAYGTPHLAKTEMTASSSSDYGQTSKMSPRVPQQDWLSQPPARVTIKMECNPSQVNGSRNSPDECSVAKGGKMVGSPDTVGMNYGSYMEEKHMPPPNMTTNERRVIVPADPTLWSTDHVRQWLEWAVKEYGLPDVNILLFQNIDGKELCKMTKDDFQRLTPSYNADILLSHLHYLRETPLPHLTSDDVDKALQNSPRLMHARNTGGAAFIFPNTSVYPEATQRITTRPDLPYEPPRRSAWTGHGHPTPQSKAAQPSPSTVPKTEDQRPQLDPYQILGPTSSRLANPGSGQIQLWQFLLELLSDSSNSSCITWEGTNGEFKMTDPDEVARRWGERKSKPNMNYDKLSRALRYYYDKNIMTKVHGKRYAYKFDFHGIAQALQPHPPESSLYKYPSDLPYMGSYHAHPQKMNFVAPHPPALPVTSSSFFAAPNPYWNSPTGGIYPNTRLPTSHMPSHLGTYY
Procedure, shortened: as §1

FEV = biological target: T10, FEV (Homo sapiens, UniProt Q99581 1-238); conditions: protein: recombinant; tags: N-terminal GST; dsDNA, one strand shown
T10 sequence: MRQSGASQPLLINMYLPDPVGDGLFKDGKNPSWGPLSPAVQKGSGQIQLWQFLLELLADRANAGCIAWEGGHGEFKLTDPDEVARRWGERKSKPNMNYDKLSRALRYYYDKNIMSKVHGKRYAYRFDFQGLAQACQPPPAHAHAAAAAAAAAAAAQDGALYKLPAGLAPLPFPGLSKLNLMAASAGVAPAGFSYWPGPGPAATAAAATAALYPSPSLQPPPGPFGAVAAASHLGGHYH
Procedure, shortened: as §1

Sequence	binding signal (FLI1)	binding signal (GABPA)	binding signal (ELF1)	binding signal (EHF)	binding signal (SPI1)	binding signal (SPIB)	binding signal (ELK3)	binding signal (ETV5)	binding signal (HSF1)	binding signal (SPIC)	binding signal (ELF4)	binding signal (ELK4)	binding signal (ETV2)	binding signal (ELF3)	binding signal (CRX)	binding signal (ETV1)	binding signal (ERG)	binding signal (FEV)
TAGTAA	1.13 fold enrichment (6-mer frequency, TF over GST control)	1.03 fold enrichment (6-mer frequency, TF over GST control)	1.08 fold enrichment (6-mer frequency, TF over GST control)	1.03 fold enrichment (6-mer frequency, TF over GST control)	1.02 fold enrichment (6-mer frequency, TF over GST control)	1.07 fold enrichment (6-mer frequency, TF over GST control)	1.13 fold enrichment (6-mer frequency, TF over GST control)	1.05 fold enrichment (6-mer frequency, TF over GST control)	1.54 fold enrichment (6-mer frequency, TF over GST control)	1.07 fold enrichment (6-mer frequency, TF over GST control)	1.05 fold enrichment (6-mer frequency, TF over GST control)	1.04 fold enrichment (6-mer frequency, TF over GST control)	1.12 fold enrichment (6-mer frequency, TF over GST control)	1.06 fold enrichment (6-mer frequency, TF over GST control)	1.59 fold enrichment (6-mer frequency, TF over GST control)	1.07 fold enrichment (6-mer frequency, TF over GST control)		
CATTAC	1.09 fold enrichment (6-mer frequency, TF over GST control)	1.2 fold enrichment (6-mer frequency, TF over GST control)	1.17 fold enrichment (6-mer frequency, TF over GST control)	1.13 fold enrichment (6-mer frequency, TF over GST control)	1.1 fold enrichment (6-mer frequency, TF over GST control)	1.17 fold enrichment (6-mer frequency, TF over GST control)	1.15 fold enrichment (6-mer frequency, TF over GST control)	1.13 fold enrichment (6-mer frequency, TF over GST control)	1.02 fold enrichment (6-mer frequency, TF over GST control)	1.05 fold enrichment (6-mer frequency, TF over GST control)	1.1 fold enrichment (6-mer frequency, TF over GST control)	1.17 fold enrichment (6-mer frequency, TF over GST control)	1.22 fold enrichment (6-mer frequency, TF over GST control)	1.08 fold enrichment (6-mer frequency, TF over GST control)	1.18 fold enrichment (6-mer frequency, TF over GST control)	1.18 fold enrichment (6-mer frequency, TF over GST control)	1.06 fold enrichment (6-mer frequency, TF over GST control)	1.12 fold enrichment (6-mer frequency, TF over GST control)
